# Laboratory results published in PubChem BioAssay AID588342 (National Center for Advancing Translational Sciences (NCATS), 2011).
# The campaign covered roughly 360,000 compounds. About 25,000 (6.9%) were called active. Not shown: some 9% with an inconclusive outcome. The call rests on the fitted dose curve; in most records, active means well fitted inhibition curve with a large enough effect; inconclusive means small, poorly fitted or top-dose-only effect; inactive means flat fitted curve, though single readings scatter. Many of the other results were omitted from the sample, so actives are more common in it than they were.
# Molecular target: Luciferin 4-monooxygenase (Photinus pyralis) (UniProt P08659)
# Test: qHTS profiling assay for firefly luciferase inhibitor/activator using purifed enzyme and Km concentrations of substrates (counterscreen for miR-21 project); further: nearly all actives have a fitted effect of over 55% in size;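 on activity change, negative = inhibition: plate controls were vehicle for no effect and reference inhibitor for full effect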
# Settings: purified FLuc, luminescence inhibition; series mostly up to 57.5 µM; activity change, negative = inhibition: at the top concentration
# Method in brief: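 Biochemical qHTS of compounds, final roughly 60 µM downward over six points, against 10 nM purified firefly luciferase using Km concentrations of substrates (10 uM D-luciferin, 10 uM ATP) in Tris acetate pH 7.5 buffer; luminescence output.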
# Potency means the concentration at half of the fitted maximal effect.
# Sequence of Luciferin 4-monooxygenase (Photinus pyralis) (P08659 whole entry, looked up): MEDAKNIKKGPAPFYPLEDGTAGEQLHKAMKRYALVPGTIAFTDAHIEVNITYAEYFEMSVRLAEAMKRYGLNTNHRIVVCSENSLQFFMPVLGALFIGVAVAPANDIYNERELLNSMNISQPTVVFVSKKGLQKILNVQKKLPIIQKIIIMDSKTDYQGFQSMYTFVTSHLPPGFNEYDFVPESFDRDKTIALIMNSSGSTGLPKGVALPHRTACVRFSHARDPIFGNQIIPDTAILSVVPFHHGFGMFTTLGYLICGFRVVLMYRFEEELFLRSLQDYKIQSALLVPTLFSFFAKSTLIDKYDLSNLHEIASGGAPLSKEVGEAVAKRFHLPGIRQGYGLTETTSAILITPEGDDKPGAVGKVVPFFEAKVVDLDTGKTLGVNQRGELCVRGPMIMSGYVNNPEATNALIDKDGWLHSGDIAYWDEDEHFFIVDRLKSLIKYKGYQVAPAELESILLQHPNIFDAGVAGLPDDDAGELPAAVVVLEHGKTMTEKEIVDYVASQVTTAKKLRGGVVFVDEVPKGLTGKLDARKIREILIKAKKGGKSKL
Structure (SMILES),"activity change, negative = inhibition",Potency
CC(C)(C)c1ccc(C(=O)NCCC(=O)NCc2ccco2)cc1,-13.9% (inactive),
Cc1c(NC(=O)c2cc(=O)c3ccccc3o2)c(=O)n(-c2ccccc2)n1C,-1.55% (inactive),
CC(C)c1cc(C(=O)N/N=C/c2ccoc2)c(O)c(C(C)C)c1,5.96% (inactive),
CC(=O)c1ccc(NC(=O)c2nc(-c3ccc(C)cc3)n3c2CCCCC3)cc1,-5.49% (inactive),
Cc1nc(NC(=O)c2ccc3c(c2)OCCO3)ccc1Br,,1.51 µM (active)
Cn1c(=O)cc(OCC(=O)N2CCN(c3ccccc3)CC2)c2ccccc21,1.2% (inactive),
CC1CCN(C(=O)Cn2c(=O)n(-c3ccc(Cl)cc3)c(=O)c3c4c(sc32)CCC4)CC1,4.6% (inactive),
CCN(CC)CCNC(=O)CN1N=C(c2ccc(OC)cc2)CCC1=O,3.09% (inactive),
CC(OC(=O)/C=C/c1ccccc1)C(=O)NC1CCCCC1C (stereo not given),3.73% (inactive),
Cc1cc(Nc2ccccc2)n(C(=O)c2ccc(N)cc2)n1,,9.53 µM (active)
Cc1cc(NC(=O)COc2ccccc2C#N)no1,,12 µM (active)
COc1cc(C2c3c(oc4ccccc4c3=O)C(=O)N2c2nc(C)c(C)s2)ccc1O (stereo not given),-4.51% (inactive),
O=C(CSc1nc2ccccc2nc1Cc1ccccc1)N1CCCCC1,-17.9% (inactive),
Cc1ccc(Cn2c(CNC(=O)Cc3cccc(C)c3)nc3cccnc32)cc1,5.86% (inactive),
COc1cccc(CSc2nc3nc(C)cc(C)n3n2)c1,-7.46% (inactive),
COC(=O)CN1C(=O)CSc2ccc(S(=O)(=O)Nc3cc(C)ccc3C)cc21,-3.31% (inactive),
Cc1nn(-c2ccc([N+](=O)[O-])cc2)c(N)c1-c1ccccc1,,7.57 µM (active)
Cc1cc(C)cc(NS(=O)(=O)c2ccc(-c3cc(C)no3)s2)c1,-17.8% (inactive),
O=C1NN(c2ccccc2)C(=O)/C1=C/c1ccc(-c2cccc(C(=O)O)c2)o1,,26.9 µM (active)
CCC(C)NC(=O)Cn1c(=O)n(-c2ccc(Cl)cc2)c(=O)c2c3c(sc21)CCCC3 (stereo not given),1.6% (inactive),
O=C(NCC1CCCO1)c1ccc(S(=O)(=O)Nc2ccc(F)cc2)cc1 (stereo not given),10.4% (inactive),
CCS(=O)(=O)n1nc(-c2ccccc2)nc1SCc1ccccc1,,10.7 µM (active)

Structure (SMILES),"activity change, negative = inhibition",Potency
CCc1cnc2c(c1SCC(=O)c1ccccc1)c(=O)n(C)c(=O)n2C,0.976% (inactive),
Cc1cc(C(=O)COC(=O)C2CC2)c(C)n1-c1ccc(F)cc1,,0.169 µM (active)
O=C(Nc1ccccc1)Nc1nc2ccccc2s1,,0.849 µM (active)
COc1ccc(CC2c3cc(OC)c(OC)cc3CC[N+]2(C)CCC(=O)OCCCCCOC(=O)CC[N+]2(C)CCc3cc(OC)c(OC)cc3C2Cc2ccc(OC)c(OC)c2)cc1OC (stereo not given),1.46% (inactive),
CC(O)c1nc2ccccc2n1Cc1ccc([N+](=O)[O-])cc1 (stereo not given),-2.35% (inactive),
NC(=O)CSc1nnc(NC(=O)c2ccc3ccccc3c2)s1,,2.39 µM (active)
C/C(=N\NC(=S)Nc1ccc(C)cc1)c1cc2ccccc2o1,,12 µM (active)
O=C(O)C(c1ccccc1)N1C(=O)/C(=C\c2ccc(-c3cccc(Cl)c3)o2)SC1=S (stereo not given),2.28% (inactive),
O=C(Nc1ccc(C(=O)N2CCCCC2)cc1)c1cccc([N+](=O)[O-])c1,-9.29% (inactive),
O=C(c1c(F)cccc1F)N1CCN(S(=O)(=O)c2ccc3c(c2)OCCO3)CC1,2.43% (inactive),
O=C(CSc1ccc(-c2ccccc2)nn1)NCC1CCCO1 (stereo not given),-9.68% (inactive),
Cc1cccc(S(=O)(=O)c2cn(Cc3ccccc3)c3cc(N4CCOCC4)c(F)cc3c2=O)c1,-6.65% (inactive),
COc1ccc(OC)c(/C=N/NC(=O)c2ccc[n+](CC(=O)c3ccccc3)c2)c1,-5.82% (inactive),
CC(C)c1ccc(S(=O)(=O)N2CCC3(CC2)OCCO3)cc1,0.935% (inactive),
Cc1cc(C)c(NC(=O)CN2C(=O)c3cccnc3Oc3ccc(Cl)cc32)c(C)c1,3.06% (inactive),
Cn1nc(-c2ccccc2)c(-c2nc(-c3ccc(Cl)cc3)no2)c1Cl,-2.68% (inactive),
O=C(NCCc1ccccc1)C(=O)NCC(c1ccco1)S(=O)(=O)c1ccccc1 (stereo not given),4.63% (inactive),
CC1CCCCC12NC(=O)N(CC(=O)Nc1ccc(S(=O)(=O)Nc3ncccn3)cc1)C2=O (stereo not given),0.431% (inactive),
CC(=O)C[C@@H](O)CC(=O)[C@H]1OC(=O)CCCCCCc2ccccc21,0.211% (inactive),
NS(=O)(=O)c1ccc(NS(=O)(=O)/C=C/c2ccccc2)cc1,14.2% (inactive),
Cc1cc(C)cc(OCC(=O)Nc2ccc(N3CCOCC3)cc2N2CCOCC2)c1,1.89% (inactive),
CCOc1ccccc1CNC(=O)Nc1cn(CC(C)C)c(=O)c2ccccc12,-8.92% (inactive),

Structure (SMILES),"activity change, negative = inhibition",Potency
COc1cccc(C(=O)NC2(C(F)(F)F)C(=O)Nc3c2c(=O)[nH]c(=O)n3-c2ccc(C)cc2)c1 (stereo not given),-3.45% (inactive),
O=C(NCCc1ccccc1)c1cnc2sc(N3CCCC3)nn2c1=O,0.37% (inactive),
Cc1cc(-c2nc(C)c(-c3nnc(SCC(=O)Nc4ccccc4)n3C)s2)no1,-1.89% (inactive),
CCNC(=O)CC1C(=O)N(c2ccc(F)cc2)C(=O)N1CCc1sccc1C (stereo not given),-2.04% (inactive),
COc1ccc(S(=O)(=O)NCC(c2ccc(N(C)C)cc2)N2CCc3ccccc32)cc1OC (stereo not given),-2.31% (inactive),
Oc1ccc(Br)cc1/C=N/Nc1ccccn1,,8.49 µM (active)
Cc1ccc(S(=O)(=O)c2cn(Cc3ccccc3)c3cc(N4CCCC4)c(F)cc3c2=O)c(C)c1,-2.49% (inactive),
CCCCN(CC(=O)Nc1cccc(S(=O)(=O)N2CCCC2)c1)Cc1nc2ccccc2c(=O)[nH]1,-1.73% (inactive),
CC(C)COC(=O)c1ccc(NC(=O)C2C3C=CC(C3)C2C(=O)O)cc1 (stereo not given),,19 µM (active)
COc1cccc(OC)c1C(=O)Nc1nnc(C(C)C)s1,-4.11% (inactive),
COC(=O)c1ccccc1NC(=O)Cn1c(=O)cc(C)c2c(C)nn(-c3cccc(Cl)c3C)c21,0.184% (inactive),
Cc1cccc(-n2ccnc2SCC(=O)Nc2cccc3ccccc23)c1C,-4.45% (inactive),
CCC(Sc1nncn1C)C(=O)Nc1nnc(-c2ccc(Cl)cc2)s1 (stereo not given),,15.1 µM (active)
COc1ccc(S(=O)(=O)N2CCOCC2)cc1NC(=O)CSc1cc(C)ccc1C,1.8% (inactive),
COc1cc(/C=N\Nc2ccc([N+](=O)[O-])cn2)ccc1OCC(=O)O,-16.9% (inactive),
COc1ccc(-c2noc(CN(C)S(=O)(=O)c3ccc(C)cc3)n2)cc1,-2.32% (inactive),
COc1ccc(N2CCN(C(=O)CSCc3nc(-c4ccccc4Cl)oc3C)CC2)cc1,-11.4% (inactive),
O=C(O)c1ccc(NS(=O)(=O)c2ccc3c(c2)C(=O)c2cc(S(=O)(=O)Nc4ccc(C(=O)O)cc4)ccc2-3)cc1,,23.9 µM (active)
O=C(N/N=C/c1ccc(O)c(O)c1)C1c2ccccc2Oc2ccccc21,-0.323% (inactive),
COc1ccccc1NC(=O)c1ccc(N2CC3CC(C2)c2cccc(=O)n2C3)c(NC(=O)c2cccnc2)c1 (stereo not given),0.549% (inactive),
O=C(CSCc1ccc(Cl)cc1)N1CCCCC1,,16.9 µM (active)
